The values that follow come from PubChem BioAssay (Tox21).

Results filed as inconclusive are left out. Where a call stands in place of a potency, no number is given. Calls of active or inactive are those of the source. Calls come from the whole dose curve; as a rule, active = well fitted cell-killing curve with a large enough effect in the repeat runs; inconclusive = weak or mixed curves, or effect the other way; inactive = flat fitted curve, though single readings scatter.

This experiment is described as follows: cAMP Responsive Elements (CRE) small molecule agonists, cell-based qHTS assay: qHTS cell viability counter screen (AID 2060914). Note: nearly all actives have a fitted effect of over 50% in size. Conditions: CRE-bla HEK293T viability, CellTiter-Glo luminescence, 5 h; series mostly up to 92.4 µM. In short, it runs like this:
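HEK 293T CRE-bla; DMEM + 10% dialyzed FBS, 25 mM HEPES; 18 h pre-incubation; compound 3 h, 37 °C/5% CO2; CellTiter-Glo added after reporter read; luminescence after 30 min RT.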
In general terms: qHTS replaces the single test concentration by a dilution series.
Take `O=S(=O)(O)O`: the Potency result is “inactive”. With `CC(C)(C)NCC(O)c1cc(Cl)c(N)c(Cl)c1` (stereo not drawn), the Potency entry was “inactive”. Next, `COc1nn(C(=O)NS(=O)(=O)c2ccccc2OC(F)(F)F)c(=O)n1C`: “inactive”. Next, `O=[N+]([O-])c1ccccc1O`: “inactive”; `O=S(=O)(NS(=O)(=O)C(F)(F)F)C(F)(F)F`: “inactive”. As to `COc1cccc(C=O)c1`, the Potency result was “inactive”. Next, `COc1cc(OC)nc(Oc2cccc(Oc3nc(OC)cc(OC)n3)c2C(=O)O)n1`: “inactive”; `CC(C)OC(=O)C(O)(c1ccc(Cl)cc1)c1ccc(Cl)cc1`: “inactive”; `O=C(O)c1nn(Cc2ccc(Cl)cc2Cl)c2ccccc12`: “inactive”.

`COP(=S)(OC)Oc1cc(Cl)c(Br)cc1Cl`: the Potency result was “inactive”. Turning to `Cc1ccccc1CO[C@@H]1C[C@@]2(C(C)C)CC[C@]1(C)O2`, the Potency entry was “inactive”. The same measure for `CN1[C@@H]2CC[C@H]1CC(O)C2` (stereo partly drawn): “inactive”; for `CO/C=C(/C(=O)OC)c1ccccc1COc1cccc(C(F)(F)F)n1`: “inactive”. Next, `CC(c1ccccc1)(c1ccc(O)cc1)c1ccc(O)cc1`: “inactive”; `O=[N+]([O-])c1ccc2ccc3cccc4ccc1c2c34`: “inactive”; `CCOCN(C(=O)CCl)c1c(C)cccc1CC`: “inactive”. Next, `O=C(Nc1ccccc1)Nc1ccnc(Cl)c1`: “inactive”; `O=C(O)c1ccc2[nH]cc(CCCCN3CC=C(c4ccccc4)CC3)c2c1`: “inactive”.
